Most compounds without a hit are left out; they make up all but 9% or so of the library.
Lamin A splicing – LMNA splicing modulation; HeLa LMNA splicing GFP/RFP minigene ratio, 48 h; Potency, µM (top dose mostly 46.1 µM), usual class: inhibitors; actives 0.01% (n = 200,000); AID 1487; active = well fitted inhibition curve with a large enough effect in the signal ratio, with a control signal flat, not every such curve was filed as active; inconclusive = small, poorly fitted or top-dose-only effect, or effect the other way, or a change in a side signal; the % refers to the signal ratio
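Read-out is the ratio of GFP to DsRed2 object intensity, acquired by 488 nm laser-scanning cytometry on HeLa lamin A-EGFP minigene reporter cells. Compound incubation 48 hrs at 37 °C in Opti-MEM with 2% FBS; DMSO 0.5% final.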
IMPase Li cell – IMPase inhibition in cells with lithium potentiation. CHO-M1 cells, IP1 TR-FRET (IP-One), carbachol + lithium. Potency, µM (top dose mostly 59.4 µM), most hits filed as inhibitors. AID 1457. actives 0.35% (n = 210,000);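 note: IP1 builds up when IMPase is blocked and the TR-FRET signal falls; nearly all actives have a fitted effect of over 50% in size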
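Steps: plate 2000 CHO-M1 cells per well and culture 16–30 h; add compound and lithium; incubate 30 min, 37C; add d2-IP1 tracer and Eu cryptate anti-IP1 antibody in lysis buffer; read after 10 min at room temperature.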
HPGD inh – blocks human HPGD enzyme activity; Potency, µM, hits mostly inhibitors; purified HPGD, NADH fluorescence kinetic, PGE2 substrate; actives 4.3% (n = 150,000); P15428; active = well fitted inhibition curve with a large enough effect, not every such curve was filed as active; inconclusive = small, poorly fitted or top-dose-only effect, or another doubt; inactive = no such curve, though single readings can be large or run the other way
Target sequence (P15428 whole entry, looked up): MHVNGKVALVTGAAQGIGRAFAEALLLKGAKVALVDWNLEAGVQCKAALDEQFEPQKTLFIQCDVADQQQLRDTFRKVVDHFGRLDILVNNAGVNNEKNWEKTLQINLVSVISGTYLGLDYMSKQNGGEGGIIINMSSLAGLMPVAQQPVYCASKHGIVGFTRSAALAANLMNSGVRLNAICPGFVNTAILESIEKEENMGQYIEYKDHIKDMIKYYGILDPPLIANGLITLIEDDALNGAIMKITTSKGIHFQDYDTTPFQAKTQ
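20 nM HPGD preincubated 15 min at room temperature with compound in 50 mM Tris-HCl pH 8, 0.01% Tween 20. Started with 1 mM NAD+ and 30 uM prostaglandin E2; NADH fluorescence (360/450 nm) read 5 times over 30-s intervals, last minus first.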
ALDH1A1 block – inhibitors of human aldehyde dehydrogenase 1A1; P00352; Purified ALDH1A1, NADH fluorescence, propionaldehyde substrate; Potency, µM (doses to about 75.3 µM), actives largely listed as inhibitors; actives 7.3% (n = 220,000); active = well fitted inhibition curve with a large enough effect, not every such curve was filed as active; inconclusive = small, poorly fitted or top-dose-only effect, or another doubt; inactive = no such curve, though single readings can be large or run the other way
Target sequence (P00352 whole entry, looked up): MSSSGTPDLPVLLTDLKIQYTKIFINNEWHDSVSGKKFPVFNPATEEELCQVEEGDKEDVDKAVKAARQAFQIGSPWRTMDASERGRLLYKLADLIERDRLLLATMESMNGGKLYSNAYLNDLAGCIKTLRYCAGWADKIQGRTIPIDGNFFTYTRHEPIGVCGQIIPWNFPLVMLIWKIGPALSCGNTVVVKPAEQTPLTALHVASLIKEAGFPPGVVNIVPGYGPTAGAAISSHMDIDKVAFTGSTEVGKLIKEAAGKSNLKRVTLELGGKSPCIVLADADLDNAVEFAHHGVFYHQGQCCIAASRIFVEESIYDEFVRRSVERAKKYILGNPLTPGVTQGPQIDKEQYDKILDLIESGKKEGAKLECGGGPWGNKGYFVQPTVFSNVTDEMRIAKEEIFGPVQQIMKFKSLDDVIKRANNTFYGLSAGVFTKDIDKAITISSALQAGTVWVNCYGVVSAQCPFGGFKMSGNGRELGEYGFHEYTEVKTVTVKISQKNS
Luc counter – Kinase-Glo luciferase inhibition (counter-screen); Q27757; Kinase-Glo luciferase, ATP luminescence, 8 min; Potency, µM (doses to about 38.3 µM), usual class: inhibitors; actives 0.28% (n = 200,000); note: nearly all actives have a fitted effect of over 60% in size
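Substrate mix (final 50 mM imidazole pH 7.2, 50 mM KCl, 7 mM MgCl2, 10 uM ATP, 0.01% Tween 20, 0.05% BSA) plus pin-tool compound, then Kinase-Glo detection mix; 8 min ambient, luminescence read.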
Of the large screens only hits and unclear results are named; the others gave an inactive call. Unless noted, calls come from the whole dose curve; as a rule, active = well fitted curve in the direction sought with a large enough effect; inconclusive = small, poorly fitted or top-dose-only effect, or another doubt; inactive = no such curve, though single readings can be large; an effect the other way counts as inactive or inconclusive.

CCOC(=O)C1CCCN(C(=O)c2ccccc2NC(C)=O)C1 (stereo not drawn)	none
Cc1cccc2cc(C(c3nnnn3CC3CCCO3)N3CCCc4ccccc43)c(=O)[nH]c12 (stereo not drawn)	ALDH1A1 block 1.1µM
O=C(O)CSc1nc2c(c(=O)[nH]1)CCCC2	none (no result: IMPase Li cell, HPGD inh, Luc counter)
CCCCNS(=O)(=O)c1cccc(S(=O)(=O)N2CCCC2)c1	ALDH1A1 block 14µM
CCN(Cc1ccccc1)C(=O)CSc1nc(C)cc(C)c1C#N	none
Cc1ccc(O)c(C(CC(=O)N2CCCC2)c2ccccc2)c1 (stereo not drawn)	HPGD inh 7.1µM
CC1CC(=O)c2cnc(NCC3CCCO3)nc2C1 (stereo not drawn)	ALDH1A1 block inconclusive
CCn1nc(C(=O)O)c(=O)c2cc3c(cc21)OCO3	Lamin A splicing inconclusive
O=C(COc1cccc(NC(=O)c2cccs2)c1)c1ccc(F)cc1	Lamin A splicing inconclusive, HPGD inh 15.8µM
COC(=O)C1=C(C)NC(=O)CC1c1ccccc1 (stereo not drawn)	none
CNc1ncncc1-c1c(C)noc1C	none (no result: HPGD inh, Luc counter)
CCOC(=O)C1=C(C)NC(=O)/C1=C\N(C)C	ALDH1A1 block inconclusive (no result: Lamin A splicing, HPGD inh)
Cc1[nH]c(-c2ccc3c(c2)OCO3)nc1C(=O)O	HPGD inh inconclusive, ALDH1A1 block inconclusive, Luc counter 11µM
COc1ccc(CNc2nc(-c3ccccc3CN(C)C)nc3ccccc23)c(OC)c1	Lamin A splicing inconclusive
CCN1CCCc2cc(CN(CCN3CCOCC3)C(=S)Nc3ccccc3C)ccc21	Lamin A splicing inconclusive, IMPase Li cell inconclusive, ALDH1A1 block 22.4µM (no result: HPGD inh)
COc1cccc(CNC(=O)CN2C(=O)CC(c3ccccc3)=Nc3ccccc32)c1	ALDH1A1 block 35µM (no result: Lamin A splicing, HPGD inh)
CC(=O)[C@H]1[C@@H]2C(=O)N(c3cccc(Cl)c3)C(=O)[C@@H]2[C@H]2c3ccccc3C=CN21	HPGD inh 35µM, ALDH1A1 block 7.9µM
COc1cc2c(C(=O)NCc3ccc4c(c3)OCO4)cn(CC(C)C)c(=O)c2cc1OC	ALDH1A1 block 0.14µM
O=C(COc1cccc(NC(=O)c2ccccc2)c1)c1ccccc1	none (no result: HPGD inh)
CC1=NN(c2ccccc2)C(=O)/C1=C/C=C/c1ccc(N(C)C)cc1	Lamin A splicing inconclusive, Luc counter 13µM (no result: HPGD inh)
COC(=O)C1=C(C)NC(=S)N(C(C)=O)C1c1ccccc1 (stereo not drawn)	ALDH1A1 block 25µM
COC(=O)c1ccc(C)c(NC(=O)CCc2ccc(OC)cc2)c1	ALDH1A1 block 20µM
Cc1ccc(-n2nc(C)c3c2OC(N)=C(C#N)C3c2ccccc2F)cc1 (stereo not drawn)	ALDH1A1 block 4µM
CCOC(=O)CC(C(=O)OCC)P(=O)(c1ccccc1)c1ccccc1 (stereo not drawn)	ALDH1A1 block 10µM
N#Cc1c(SCC(=O)O)nc(-c2ccccc2)c2c1CCCC2	ALDH1A1 block 18µM (no result: IMPase Li cell, HPGD inh, Luc counter)
CCCCc1cc(=O)oc2cc(O)cc(O)c12	ALDH1A1 block inconclusive (no result: Lamin A splicing, HPGD inh)
Cc1ccc(S(=O)(=O)Oc2ccc(/C=C(/NC(=O)c3ccccc3)C(=O)NCCC(=O)O)cc2)cc1	ALDH1A1 block 2.5µM (no result: HPGD inh)
COc1ccc(-c2csc3ncn(-c4cccc(C)c4)c(=O)c23)cc1OC	none (no result: Lamin A splicing, HPGD inh)
O=C(Nc1ccc(S(=O)(=O)Nc2ccccc2)cc1)c1ccc(CN2CCOCC2)cc1	Lamin A splicing inconclusive (no result: HPGD inh)
CCCn1c(CN2CCN(c3cccc(Cl)c3)CC2)nc2c1c(=O)n(C)c(=O)n2C	ALDH1A1 block inconclusive
CN(Cc1nc(-c2ccccn2)no1)S(=O)(=O)c1ccc(Br)cc1	HPGD inh 22.4µM, ALDH1A1 block inconclusive
Cc1cccc(OCC(=O)Nc2ccc3oc(-c4ccccc4F)nc3c2)c1	none (no result: IMPase Li cell, HPGD inh, ALDH1A1 block, Luc counter)
COC(=O)c1c(-c2cccs2)csc1NC(=O)c1ccc(Cl)cc1	none (no result: IMPase Li cell, HPGD inh, ALDH1A1 block, Luc counter)
O=C(CCCOc1ccc(Cl)cc1)N1CCOCC1	none
CSc1ccc(OC2CCCCC2NS(=O)(=O)c2ccccc2)cc1 (stereo not drawn)	Lamin A splicing inconclusive, ALDH1A1 block 1.26µM
CCOC(=O)c1c(NC(=O)CN2CCN(C(=O)c3ccco3)CC2)sc2c1CCCC2	Lamin A splicing inconclusive, ALDH1A1 block 24µM
COc1ccc(S(=O)(=O)N2CCCCCC2)cc1	none
COc1cc(CCN2C(=O)c3cccc4cccc(c34)C2=O)c(S(=O)(=O)NCCCO)cc1OC	none
COc1ccc(C(=O)OCC(=O)Nc2ccccc2)cc1[N+](=O)[O-]	ALDH1A1 block inconclusive (no result: HPGD inh)
Cc1ccc(-c2nc(NC(=O)CSc3nnc(C)s3)ns2)cc1	IMPase Li cell 14µM, HPGD inh inconclusive, ALDH1A1 block inconclusive
CC(=O)N/N=C/c1cc(C(C)(C)C)cc(/C=N/NC(C)=O)c1O	Lamin A splicing inconclusive (no result: HPGD inh)
CC1CCCN(C(c2ccccc2)c2sc3ncnn3c2O)C1 (stereo not drawn)	none (no result: Lamin A splicing, HPGD inh, Luc counter)
O=C(CCCOc1ccc(Cl)cc1)N1CCCCCC1	HPGD inh 2.2µM, ALDH1A1 block 7.9µM
CC1C/C(=N\NC(=O)c2cccnc2)CC(C)(C)C1 (stereo not drawn)	ALDH1A1 block inconclusive (no result: Lamin A splicing, HPGD inh)
COC(=O)NNC(=O)COc1ccc2ccccc2c1Br	IMPase Li cell inconclusive, HPGD inh 16µM
O=C(N/N=C\c1ccccn1)C1COc2cc3ccccc3cc2O1 (stereo not drawn)	HPGD inh 14µM, ALDH1A1 block inconclusive
COCC(=O)N1CCC2(CC1)CN(c1cccc(-c3ccccc3)c1)C2	HPGD inh inconclusive, ALDH1A1 block inconclusive (no result: Lamin A splicing)
CCN1CCCc2cc(CN(CCN3CCOCC3)C(=S)Nc3ccccc3OC)ccc21	Lamin A splicing inconclusive, ALDH1A1 block inconclusive (no result: HPGD inh)
CCOc1ccc2ccccc2c1/C=N/n1cncn1	HPGD inh 32µM, ALDH1A1 block inconclusive
CCN(CC)C(NC(=O)Cc1ccccc1)C(Cl)(Cl)Cl (stereo not drawn)	HPGD inh 14.1µM, ALDH1A1 block inconclusive
Cc1ccc(N(CCCCN2C(=O)c3ccccc3C2=O)C(=O)c2cccs2)cc1	Lamin A splicing inconclusive, ALDH1A1 block inconclusive
Cc1n[nH]c(=S)n1-c1ccc(Cl)cc1	none (no result: Lamin A splicing, HPGD inh)
COc1ccc(C)cc1-n1[nH]nnc1=S	Lamin A splicing inconclusive, ALDH1A1 block 10µM (no result: HPGD inh)
COC(=O)c1cccc(NC(=O)CCCOc2ccccc2)c1	ALDH1A1 block inconclusive
COC(=O)c1sc2nc3c(cc2c1N)C(=O)CC(C)(C)C3	ALDH1A1 block 0.89µM
O=C1C2C3C=CC(CO)(O3)C2C(=O)N1c1ccccc1-c1ccccc1 (stereo not drawn)	HPGD inh 7.9µM, ALDH1A1 block 1.1µM
Cc1ccc(SCCNS(=O)(=O)c2ccc(F)cc2)cc1	ALDH1A1 block 15.8µM
Cc1ccc(CC(=O)NCc2ccc3c(c2)OCO3)cc1	none
O=C(CN(Cc1ccccc1)S(=O)(=O)c1ccccc1)N/N=C/c1ccccc1[N+](=O)[O-]	ALDH1A1 block 11.2µM
Cc1ccc(S(=O)(=O)Nc2ccc(S(=O)(=O)Nc3ncccn3)cc2)cc1	ALDH1A1 block inconclusive
